Laboratory results reported in PubChem BioAssay AID1851 (National Center for Advancing Translational Sciences (NCATS), 2009).
Screen size: about 16,000 compounds; about 2,600 (16%) were called active. About 20% were inconclusive and are not listed. The list is a sample of the results. Values without a mark were called inactive. The call rests on the fitted dose curve; in most records, active means well fitted curve in the direction sought with a large enough effect; inconclusive means small, poorly fitted or top-dose-only effect, or effect the other way; inactive means no such curve, though single readings can be large or run the other way.

Molecular target: Cytochrome P450 2D6 (Homo sapiens) (UniProt P10635)
Assay: Cytochrome panel assay with activity outcomes
Settings: recombinant CYP, pro-luciferin dealkylation, luminescence, p450-cyp2d6; series mostly up to 57.1 µM; activity, negative = inhibition: at the top concentration
On the % scale 0 is the no-effect control and ±100 the full control effect.

Cytochrome P450 2D6 (Homo sapiens), sequence (P10635 whole entry, looked up): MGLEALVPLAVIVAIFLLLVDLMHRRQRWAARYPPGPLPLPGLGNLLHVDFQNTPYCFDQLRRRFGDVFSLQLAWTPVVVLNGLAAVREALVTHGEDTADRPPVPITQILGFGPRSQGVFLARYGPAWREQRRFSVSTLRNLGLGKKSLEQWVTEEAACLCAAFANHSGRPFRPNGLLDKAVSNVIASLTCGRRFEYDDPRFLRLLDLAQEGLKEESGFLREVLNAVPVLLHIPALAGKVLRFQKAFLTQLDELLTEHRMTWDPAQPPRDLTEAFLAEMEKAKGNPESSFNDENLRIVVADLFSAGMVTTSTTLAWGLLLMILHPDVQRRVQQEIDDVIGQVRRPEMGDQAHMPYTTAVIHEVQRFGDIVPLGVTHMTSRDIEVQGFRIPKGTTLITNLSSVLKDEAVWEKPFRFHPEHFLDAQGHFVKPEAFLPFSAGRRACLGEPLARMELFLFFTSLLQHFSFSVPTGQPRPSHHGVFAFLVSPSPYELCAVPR

SMILES | activity, negative = inhibition | AC50
CCOC(=O)Oc1c(OC)cc(C(=O)O[C@H]2C[C@H]3CN4CCc5c([nH]c6cc(OC)ccc56)[C@@H]4C[C@H]3[C@@H](C(=O)OC)[C@@H]2OC)cc1OC | -7.6% [at 25.6 µM] | –
CC(=O)N(CC(=O)O)c1ccccc1C(=O)O | 10.9% | –
CN(Cc1ccccc1)C(=O)CC(c1ccccc1)c1cc(Cl)ccc1O (centres undefined) | – | 8.91 µM (active)
CCN1C(=O)c2cccc3c(NC(=O)c4cccc(N5C(=O)CCC5=O)c4)ccc1c23 | -0.197% | –
FC(F)(F)c1nnc2c(Sc3ccccc3)nc3ccc(Cl)cc3n12 | 7.73% | –
CC(=O)OC[C@@H]1O[C@@H](O/N=C2/C[C@@H](O)[C@@H](O)[C@@H]3[C@@H]4C(=O)N([C@@H](C)c5ccccc5)C(=O)[C@H]4CC[C@@H]23)[C@H](OC(C)=O)[C@H](OC(C)=O)[C@@H]1OC(C)=O | -0.595% [at 11.4 µM] | –
CCOC(=O)C1=C(N)n2c(s/c(=C/c3ccccc3)c2=O)=C(C(=O)OCC)C1c1ccccc1 (centres undefined) | 5.82% | –
Cc1cc(C)nc(SCc2nnc(SCC(N)=O)n2Cc2ccco2)n1 | -5.05% | –
O=C(O)c1ccccc1C(=O)NNc1ccc(F)cc1 | 8.55% | –
O=C(Oc1ccccc1)N1CCC2(CCCN(c3ccccc3)C2)CC1 | -6.41% | –
Cc1nc(S(=O)(=O)c2cccc(Cl)c2)nc2c1CCC2 | -5.41% | –
Cc1cc(S(=O)(=O)NCCN(C)C)c(C)s1 | -9.26% | –
CO[C@H]1COC(=O)C/C=C\[C@H](C)COC(=O)[C@@H](C)NC(=O)C/C=C\[C@@H]1C | 10.1% [at 11.4 µM] | –
CC1(C)O[C@H]2[C@@H](O1)[C@@H](On1nnc3ccc(Cl)cc31)O[C@@H]2[C@@H]1COC(C)(C)O1 | -7.25% [at 11.4 µM] | –
N#CC1=C(SCC(N)=O)NC2=C(C(=O)c3ccccc32)C1c1ccc(Cl)cc1 (centres undefined) | -26.9% | –
CCOC(=O)C1=C(C)NC(C)=C(C(=O)OCC)C1c1sccc1C | -25.9% | –
S=C(NCc1ccco1)N1CCN(C(c2ccccc2)c2ccccc2)CC1 | – | 7.94 µM (active)
COc1ccc2nc3c(c([Si](C)(C)C(C)(C)C)c2c1)Cn1c-3cccc1=O | – | 2 µM (active)
CC(C)NC[C@@H](O)COc1ccc(CCOCC2CC2)cc1 | – | inactive
CN(C)C(=N)N=C(N)N | -6.01% [at 25.6 µM] | –
CCCCNC(=O)CCn1c(=S)[nH]c2cc3c(cc2c1=O)OCO3 | -7.86% | –
CCOC(=O)NNC1CC(=O)N(c2ccc(OC)cc2)C1=O (centres undefined) | -3.68% | –
Cc1cc(=Nc2ccc3c(c2)c(N)cc(C)[n+]3C)nc(N)n1C | 2.81% [at 11.4 µM] | –
COc1cccc([C@H](O)Cn2cc(-c3cccc(CON=C(C)C)c3)nn2)c1 | -1.23% [at 11.4 µM] | –
CC(C)CNC(=S)N1CCN(C)CC1 | 0.99% | –

SMILES | activity, negative = inhibition | AC50
COc1ccc([N+](=O)[O-])cc1NC(=S)NC(NC(=O)Cc1ccc(OC)c(OC)c1)C(Cl)(Cl)Cl (centres undefined) | – | 0.355 µM (active)
CN1CCN(c2nc(-c3ccccc3)cc(C(F)(F)F)n2)CC1 | – | 17.8 µM (active)
O=C(NCCc1ccccc1)C(=O)NCC1(c2ccccc2)CCCC1 | 22.4% | –
Cc1noc(C)c1COc1cccc(C(=O)OCC(=O)N2CC(=O)Nc3ccccc32)c1 | 0.688% | –
CN1CCN(c2cc(-c3ccccc3C(F)(F)F)ncn2)CC1 | -0.967% | –
Cc1sc2ncn(CC(=O)NCCCC(=O)N3CCN(c4ncccn4)CC3)c(=O)c2c1C | 0.039% | –
S=C(S)NCCN1CCNCC1 | -7.83% [at 11.4 µM] | –
O=CN[C@@H](Cc1cnc[nH]1)C(=O)O | -4.29% [at 11.4 µM] | –
Cc1ccccc1-c1cc(C(=O)Nc2nc3c(s2)CCCC3)c2ccccc2n1 | -6.95% | –
O=c1c(-c2ccc(Cl)cc2)[n+]([O-])c2ccccc2n1OCc1ccccn1 | 14.8% | –
O=C(NCC1CCC(C(=O)O)CC1)OCc1ccccc1 (centres undefined) | -12.9% | –
CCOc1cc(/C=N/NC(=O)CNc2cccc(C)c2)ccc1OC(=O)c1ccccc1 | -19.5% | –
Cc1cc(C2C(C#N)=C(N)Oc3n[nH]c(C)c32)c(C)s1 (centres undefined) | -4.36% | –
Oc1cc(O)cc(/C=C\c2ccc(O)c(O)c2)c1 | -5.72% | –
CC(C)n1c(O)c(/C=C2\C=Nc3ccccc32)sc1=Nc1ccccc1 | -18% | –
CCc1nc2cc(CC(=O)O)ccc2o1 | 3.13% | –
CC(C)c1ccc(C2C(C#N)=C(N)N3C(=C2C#N)Sc2ccccc23)cc1 (centres undefined) | 9.18% | –
O=C(NCc1ccco1)c1ccccc1NS(=O)(=O)c1ccc(Br)s1 | -22.3% | –
Cc1ccc(-n2c(SCC(=O)NCc3ccco3)nc3sc4c(c3c2=O)CC(C)(C)SC4)cc1 | – | 2.82 µM (active)
COc1ccc(NC(=O)N2CCCC3(CCN(C(=O)c4cccc(F)c4)CC3)C2)cc1 | 1.41% | –
Cc1ccc2[nH]c3nc(CCCn4ccnc4-c4ccccc4)nnc3c2c1 | -15.6% [at 11.4 µM] | –
COC(=O)CC[C@@H](C)[C@H]1CC[C@H]2[C@H]3CC[C@H]4C[C@@H]5CC[C@@]4(C)C3(O5)[C@@H](Br)[C@@H](Br)[C@@]12C | -11.7% [at 11.4 µM] | –
Cc1cc(C)n(-c2nc(Nc3ccccc3C)nc(-n3nc(C)cc3C)n2)n1 | 2.75% | –
CCNc1ncc2nc(-c3cccs3)c(=O)n(Cc3cccs3)c2n1 | -19.8% | –
CCCC[S@@](=N)(=O)CC[C@@H](N)C(=O)O | 9.89% | –

SMILES | activity, negative = inhibition | AC50
O=C(O)C(Cl)(c1ccccc1)c1ccccc1 | 6.11% [at 11.4 µM] | –
CC(C)Oc1cccc(-n2c(CCc3c[nH]c4ccc(Br)cc34)nc3ccccc3c2=O)c1 | 5.78% | –
O=C(Nc1ccc(OC(=O)c2cccnc2)cc1)c1cccnc1 | -9.94% | –
Cn1cc(-c2nc3cncnc3n(Cc3ccc(F)cc3)c2=O)c2ccccc21 | 11.3% | –
CN1CCN(c2ncc3nc(-c4cccs4)c(=O)n(Cc4cccs4)c3n2)CC1 | -8.7% | –
N[C@@H](CSCc1ccc(I)cc1)C(=O)O | 3.9% [at 11.4 µM] | –
COc1ccccc1CN1CC[C@@]2(CCCN(C(=O)c3ccco3)C2)C1 | – | 0.501 µM (active)
CCCCN1C(=O)CCC(C(=O)O)C1c1ccccc1 (centres undefined) | -3.9% | –
Cc1cc(C)c2c(SCc3ccc(Cl)cc3Cl)nc(N)nc2n1 | -17.3% [at 11.4 µM] | –
O=C(Nc1cc(Sc2ccccn2)cc([N+](=O)[O-])c1)c1ccc(Cl)cc1 | – | 8.91 µM (active)
Cc1[nH]c2ccccc2c1CCNC(=O)c1ccc2c(c1[N+](=O)[O-])C(=O)c1ccccc1C2=O | – | 1.12 µM (active)
CCOc1ccc(C(=O)Cc2cc(OC)c(OC)cc2[N+](=O)[O-])cc1 | 6.77% | –
O=C(OC1CCN(c2ccc([N+](=O)[O-])cc2)CC1)c1ccccc1 | 4.95% | –
CCOc1cc(/C=C2/C(=N)N3C=CSC3=NC2=O)ccc1OCCCOc1ccccc1C | 1.57% | –
COc1cccc(-c2cncnc2NCCc2cnc[nH]2)c1 | – | 7.94 µM (active)
Cc1n[nH]c(C)c1S(=O)(=O)N1CCOCC1 | 13.9% | –
CC(C)NC(=O)N1CC2(CCN(C(=O)c3cc(C(F)(F)F)cc(C(F)(F)F)c3)CC2)C1 | – | 0.251 µM (active)
NC(=O)c1cc[n+](CC2=C(C(=O)[O-])N3C(=O)[C@@H](NC(=O)Cc4cccs4)[C@@H]3SC2)cc1 | -1.02% [at 25.6 µM] | –
CCOC(=O)C1CCN(C(=O)c2ccccc2NC(C)=O)CC1 | -0.841% | –
C[C@H](N)C(=O)OC(C)(C)Cc1ccc(Cl)cc1 | – | 12.6 µM (active)
Clc1ccc(-c2csc(N3CCC(c4ccccc4)C3)n2)cc1 (centres undefined) | -15.1% | –
CCC(=O)OCN1C(=O)C=CC1=O | 6.64% [at 11.4 µM] | –
COc1cc(OC)c2cc(-c3ccncc3)cnc2c1 | -3.08% | –
Cc1ccc(NC(=O)CN(C)C(=O)CSc2n[nH]c(N)n2)cc1 | -2.04% | –
CN(Cc1ccco1)c1ncncc1-c1ccccc1Cl | – | 12.6 µM (active)

SMILES | activity, negative = inhibition | AC50
Cc1cc(C)c(S(C)(=O)=O)c(Oc2ccc(F)cc2)n1 | -5.79% | –
C=CCOc1ccc(CNC(C)(C)CO)cc1OCC | – | 1.41 µM (active)
O=C(Nc1cccn(Cc2c(Cl)cccc2Cl)c1=O)c1ccc(Cl)cc1Cl | 12% | –
Cc1cc2c(=O)[nH]c(N)nc2nc1C | 14.7% [at 11.4 µM] | –
O=C(N[C@@H](c1ccccc1)[C@@H]1C[C@H]1C(=O)NCc1ccccn1)OCc1ccccc1 | 1.41% | –
CN1CCC(N(C)C(=O)CCc2nc3ccccc3c(=O)[nH]2)CC1 | 5.72% | –
COc1ccc(-c2nc3cnc(N4CCNCC4)nc3n(Cc3ccc(F)cc3)c2=O)cc1 | -0.475% | –
Cn1cc(-c2nc3cnc(N4CCOCC4)nc3n(C3CC3)c2=O)c2ccccc21 | 0.0209% | –
COc1ccc(CNc2ncnc3ccc(-c4ccccc4CN(C)C)cc23)c(OC)c1 | – | 1.26 µM (active)
CCCn1nc2cc(C(=O)NCc3ccccc3OC)ccc2c1OCC | -22.4% | –
CC(C)CC(=O)N1CCN(Cc2cccc(F)c2)CC1 | – | 8.91 µM (active)
Cc1cccc(NC(=O)C2(c3ccccc3)CC2(Cl)Cl)c1 (centres undefined) | – | 17.8 µM (active)
COc1ccc(CNc2nc(-c3ccccc3CN(C)C)nc3ccccc23)c(OC)c1 | – | 10 µM (active)
COc1cccc(N2CCN(C(=O)Nc3ccc4c(c3)NC(=O)CO4)CC2)c1 | -13.3% | –
CCOc1cc(NC(=S)NCC2CCCO2)c(OCC)cc1NC(=O)c1ccccc1C (centres undefined) | -28.8% | –
CS(=O)(=O)c1nc(-c2ccccc2)cc(-c2ccccc2)c1C#N | -5.35% | –
O=C(c1sc2ccccc2c1Cl)N1CCN(c2ccc(F)cc2)CC1 | -28% | –
CCOC(=O)CNC(=O)c1cccnc1 | – | inactive
CCc1nc(N2CCC3(CC2)OCCO3)c2nnn(Cc3ccccc3Cl)c2n1 | -15.5% | –
O=c1cnc2cnc(Nc3ccccc3)nc2n1CCc1ccccc1 | -1.38% | –
Cc1nn2c3c(cnc2c1-c1ccccc1)C(=O)CC(c1ccccc1)C3 (centres undefined) | -5.55% | –
O=C1CC2(CCCC2)CC(=O)N1CCCCNC[C@H]1COc2ccccc2O1 | – | 5.01 µM (active)
O=C(CSc1nnc(CNc2ccc(F)cc2)o1)OC1CCCCC1 | -30.4% | –
COC(=O)c1ccc(-n2cncn2)c(F)c1 | -6.15% | –
